Assay results reported in PubChem BioAssay AID1851 (National Center for Advancing Translational Sciences (NCATS), 2009).
Screen size: about 16,000 compounds; about 2,600 (16%) were called active. Not shown: some 20% with an inconclusive outcome. Not all results are given here. Unmarked numbers belong to inactive results. Calls come from the whole dose curve; as a rule, active = well fitted curve in the direction sought with a large enough effect; inconclusive = small, poorly fitted or top-dose-only effect, or effect the other way; inactive = no such curve, though single readings can be large or run the other way.

molecular target: Cytochrome P450 2D6 (Homo sapiens) (UniProt P10635); test: Cytochrome panel assay with activity outcomes; conditions: recombinant CYP, pro-luciferin dealkylation, luminescence, p450-cyp2d6; series mostly up to 57.1 µM
% is set by controls: 0 for no effect and ±100 for the full control effect.

Cytochrome P450 2D6 (Homo sapiens), sequence (P10635 whole entry, looked up): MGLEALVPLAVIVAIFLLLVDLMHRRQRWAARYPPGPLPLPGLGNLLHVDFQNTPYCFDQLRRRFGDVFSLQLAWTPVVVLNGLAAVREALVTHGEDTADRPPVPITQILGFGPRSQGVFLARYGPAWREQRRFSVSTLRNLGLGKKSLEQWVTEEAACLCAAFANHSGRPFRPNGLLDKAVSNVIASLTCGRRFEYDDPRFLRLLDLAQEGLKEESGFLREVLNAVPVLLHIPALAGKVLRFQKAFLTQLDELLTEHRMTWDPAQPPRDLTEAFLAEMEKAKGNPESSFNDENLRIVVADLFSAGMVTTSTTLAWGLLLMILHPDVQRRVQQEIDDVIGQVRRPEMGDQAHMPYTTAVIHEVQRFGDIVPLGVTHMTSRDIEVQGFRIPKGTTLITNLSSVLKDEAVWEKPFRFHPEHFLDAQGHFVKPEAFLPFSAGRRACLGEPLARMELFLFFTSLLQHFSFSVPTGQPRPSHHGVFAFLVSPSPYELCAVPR

Structure (SMILES) | AC50 | activity, negative = inhibition
Cc1nc2ccccc2nc1SCC(=O)N1CCC(C)CC1 | inactive | 
Cc1o[nH]c(=O)c1CC[C@H](N)C(=O)O | inactive | 
COc1ccc(-n2c(C)n[nH]c2=O)cc1 | inactive | 
CN=C1S/C(=C\c2ccc(Sc3ccc(Cl)cc3)o2)C(=O)N1C | inactive | 
CC(C)=CCC/C(C)=C/CO/N=C1/C[C@@H](O)[C@@H](O)[C@@H]2[C@@H]3C(=O)N(C4CCCCC4)C(=O)[C@H]3CC[C@@H]12 |  | 2.55% [at 11.4 µM]
O=C(c1ccc(C(F)(F)F)cc1)c1c[nH]c(C(=O)NCCCn2ccnc2)c1 | 2.51 µM (active) | 
Nc1ncnc2c1cnn2-c1ccccc1 | inactive | 
CCCC1(C(=O)OC)C=C2C(=C(C)C(=O)C2C)CN1 (stereo not given) | inactive | 
Cc1cc(=O)oc(C)c1C(=O)N1CCCCC1 | inactive | 
C=CCOC(=O)C1=C(C)NC(SCC(=O)OCC)=C(C#N)C1c1ccc(C)cc1 (stereo not given) | 14.1 µM (active) | 
Nc1ncnc(N(c2ccccc2)C2CCCCC2)c1[N+](=O)[O-] | inactive | 
Cc1nn(C)cc1C(C(=O)NC1CCCCC1)N(C(=O)Cc1cccs1)c1ccc(C(C)C)cc1 (stereo not given) | inactive | 
OC[C@@H]1O[C@@H](n2cnc3c(SCc4ccccc4)ncnc32)[C@@H](O)[C@H]1O |  | -0.968% [at 11.4 µM]
O=C(N/N=C/c1ccco1)c1ccccn1 | inactive | 
CN1CCCC2(CCN(C(=O)c3cccn3C)CC2)C1 | inactive | 
CC(C)NC(=O)COC(=O)c1cc(=O)[nH]c2ccccc12 | inactive | 
COCCNC(=O)/C(C#N)=C/c1ccc(-c2ccc(OC)cc2[N+](=O)[O-])o1 | inactive | 
Cc1cc(C)c(NC(=O)CSc2nnc(Cc3cccn3C)n2-c2ccc(F)cc2)c(C)c1 | inactive | 
FC(F)(F)c1cc(CN2CC3(CCNCC3)C2)cc(C(F)(F)F)c1 | inactive | 
Clc1ccc2c(c1)C(c1cccs1)=NNC(c1cccnc1)=N2 | 10 µM (active) | 
O=C(CCN1C(=O)C2C3C=CC(C3)C2C1=O)Nc1c(F)cccc1F (stereo not given) | inactive | 
CN(Cc1ccco1)c1nc(-c2ccoc2)nc2ccccc12 | 15.8 µM (active) | 

Structure (SMILES) | AC50 | activity, negative = inhibition
CCc1ccc(N(C(=O)c2snc(C(N)=O)c2N)C(C(=O)NCCC(C)C)c2c[nH]c3ccccc23)cc1 (stereo not given) | inactive | 
Cc1ccc(NC(=O)CCN2C(=O)c3ccncc3C2=O)cc1 | inactive | 
CCN(CC)Cc1c(O)ccc2c(=O)c(Oc3ccccc3OC)coc12 | inactive | 
CCOCCCNC(=O)C1CCN(S(=O)(=O)N2CC(C)CC(C)C2)CC1 (stereo not given) | inactive | 
CN1/C(=C\C=[N+](C)c2ccccc2)C(C)(C)c2ccccc21 | 0.316 µM (active) | 
COc1ccc(-n2ccnc2SCC(=O)Nc2ccc(OC)cc2OC)cc1 | inactive | 
O=C(O)CSc1sc(=S)sc1SCC(=O)O | inactive | 
OC[C@@H]1O[C@H](O)[C@@H](Cl)[C@H](O)[C@@H]1O | inactive | 
COc1ccc(O[C@H]2C=C[C@@H](c3ccccc3)O[C@H]2CO/N=C(/C)CCC(=O)OC[C@@H]2O[C@H](c3ccccc3)C=C[C@@H]2Oc2ccc(OC)cc2)cc1 |  | 8.39% [at 11.4 µM]
CC(=O)COc1ccc2c(C)c(C)c(=O)oc2c1 | inactive | 
Cc1cc(Cl)ccc1OCC(=O)NCc1ccncc1 | 2.82 µM (active) | 
O=C(O)CC[C@]1(C(=O)O)CCC(=O)c2ccccc21 |  | 10.4% [at 11.4 µM]
NS(=O)(=O)c1ccc(NCc2ccccc2OCc2ccccc2F)cc1 | 15.8 µM (active) | 
FC(F)(F)c1ccccc1-c1nc(NC2CCNCC2)c2ccccc2n1 | inactive | 
CN1CCN(c2ncc3ncc(=O)n(Cc4cccs4)c3n2)CC1 | inactive | 
CCN(Cc1ccncc1)C(=O)[C@@H](CO)c1ccccc1 | inactive | 
CC(Sc1nc(-c2ccccc2)cc(C(F)(F)F)n1)C(=O)N1CCCCC1 (stereo not given) | inactive | 
COc1ccccc1CN1CCCC2(CCN(C(C)=O)CC2)C1 | 3.16 µM (active) | 
O=C(Cc1ccccc1)N/N=C/c1cc(Br)c(Br)o1 | inactive | 
Cn1c(=O)n(CC#N)c2ccccc21 | inactive | 
O=c1c2ccccc2nc2n1CCC2 | inactive | 
CC(C)(CO[C@H]1C[C@H]2CC[C@@]1(C)C2(C)C)[N+](=O)[O-] |  | 11.9% [at 11.4 µM]

Structure (SMILES) | AC50 | activity, negative = inhibition
CCC(C(=O)Nc1cccc(C(F)(F)F)c1)c1ccccc1 (stereo not given) | inactive | 
c1cn(-c2ccnc(-c3ccc4c(c3)OCO4)n2)cn1 | 3.16 µM (active) | 
CCOc1cc(CN2CCN(c3ccc(C(C)=O)cc3)CC2)ccc1OC | inactive | 
COc1ccc(Cl)cc1N=Nc1ncc[nH]1 | 2.51 µM (active) | 
Cc1noc(C)c1C(=O)N1CCC2(CCCN(c3ccncc3)C2)CC1 | inactive | 
C[C@@H](C(=O)Nc1ccc2ccccc2c1)[C@H]1C[C@]1(C)[C@H](NC(=O)c1cnccn1)c1ccccc1 | 0.1 µM (active) | 
N#Cc1cccc(NC(=O)N2CCCC3(CCN(C(=O)c4cc(C(F)(F)F)cc(C(F)(F)F)c4)CC3)C2)c1 | inactive | 
COc1cccc(Nc2ncc3nc(C)c(=O)n(CCc4ccccc4)c3n2)c1 | inactive | 
CCOC(=O)C1CCCN(C(=O)c2sc3nc(-c4ccc(OC)cc4)cn3c2C)C1 (stereo not given) | inactive | 
CCCCNc1cc(=O)oc2ccccc12 | inactive | 
CC(C)(C)c1nnc(NC(=O)c2cc(-c3ccccc3)nc3ccccc23)s1 | inactive | 
CCCCOc1ccccc1C1CC(=O)NC2=C1C(=O)CCC2 (stereo not given) | inactive | 
CCOC(=O)c1[nH]c(C)c(C)c1C | inactive | 
Clc1ccc(COn2c(-c3ccccc3)nc3ccccc32)cc1 | 15.8 µM (active) | 
CCn1c(SCc2cccc(C)c2)nnc1-c1ccc(C)cc1 | inactive | 
Cc1noc(C)c1C(=O)N1CCC2(CCCN(Cc3ccccc3)C2)CC1 | inactive | 
COc1ccc(C(=O)N2CCC3(CCCN(CC(C)C)C3)CC2)cc1 | inactive | 
CC(C)C(=O)Nc1ccc(Sc2ccc(F)cc2)cc1 | inactive | 
COC(=O)N1CCC[C@@]2(CCN(c3ncccn3)C2)C1 | inactive | 
CCCOc1ccccc1-c1nc2n[nH]nc2c(=O)[nH]1 | inactive | 
CCOC(=O)CCN1C(=O)[C@H]2[C@H]3[C@H](O)[C@H](O)C/C(=N/OC/C=C(\C)CCC=C(C)C)[C@H]3CC[C@@H]2C1=O |  | 1.08% [at 11.4 µM]
